This is part of a sample that, as a whole, favours compounds with a hit. Of some 83,000 tested, about 20% had one in any assay.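 Treatment: one concentration, 48 hours, 96-well format. Scoring: percent growth, with anything below 10 considered active.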 Unmarked numbers belong to inactive results. Activity calls are given as the source filed them.
Assays:
Assay in all cases: NCI-60 one-dose screen, 48 h (100 = growth as untreated, 0 = no growth, -100 = all killed)
Settings in all cases: 10 µM unless noted
NCI-H23 lung = tested on: NCI-H23 lung
NCI-H226 lung = tested on: NCI-H226 lung
NCI-H322M lung = tested on: NCI-H322M lung
HOP-62 NSCLC = tested on: HOP-62 NSCLC
NCI-H460 lung = tested on: NCI-H460 lung
HOP-92 NSCLC = tested on: HOP-92 NSCLC
NCI-H522 lung = tested on: NCI-H522 lung
A549/ATCC NSCLC = tested on: A549/ATCC NSCLC
786-0 renal = tested on: 786-0 renal
DU-145 prostate = tested on: DU-145 prostate
K-562 leukemia = tested on: K-562 leukemia
MDA-MB-231 breast = tested on: MDA-MB-231 breast
RXF 393 renal = tested on: RXF 393 renal
SF-268 CNS = tested on: SF-268 CNS
SF-295 CNS = tested on: SF-295 CNS
SF-539 CNS = tested on: SF-539 CNS
UACC-257 melanoma = tested on: UACC-257 melanoma
M14 melanoma = tested on: M14 melanoma
COLO 205 colon = tested on: COLO 205 colon
MALME-3M melanoma = tested on: MALME-3M melanoma

| SMILES | growth (NCI-H23 lung) | growth (NCI-H226 lung) | growth (NCI-H322M lung) | growth (HOP-62 NSCLC) | growth (NCI-H460 lung) | growth (HOP-92 NSCLC) | growth (NCI-H522 lung) | growth (A549/ATCC NSCLC) | growth (786-0 renal) | growth (DU-145 prostate) | growth (K-562 leukemia) | growth (MDA-MB-231 breast) | growth (RXF 393 renal) | growth (SF-268 CNS) | growth (SF-295 CNS) | growth (SF-539 CNS) | growth (UACC-257 melanoma) | growth (M14 melanoma) | growth (COLO 205 colon) | growth (MALME-3M melanoma) |
| --- | --- | --- | --- | --- | --- | --- | --- | --- | --- | --- | --- | --- | --- | --- | --- | --- | --- | --- | --- | --- |
| O=[N+]([O-])c1ccc(/C=N\Nc2ccccc2)cc1 | 93.9% | 87.7% | 83% | 95.2% | 76.7% | 100% | 61% | 57.7% | 87.2% | 97.1% | 25.2% | 68.2% | 107% | 73.5% | 55.3% | 107% | 97.2% | 31.6% |  |  |
| CC(=O)O[C@H]1CC[C@@]2(C)C(=CC[C@@H]3[C@@H]2CC[C@]2(C)C(=O)N(O)C(=O)C[C@@H]32)C1 | 68% | 107% | 91.9% | 68.5% | 60.8% | 93% | 75.5% | 86.9% | 81.1% | 86.9% | 49.9% | 97.9% | 74% | 91.7% | 98.9% | 105% | 106% | 96.4% |  |  |
| COc1ccc2c(c1)c(-c1nc(-c3cn(C)c4ncccc34)cs1)cn2CCCN1CCCCC1 | 79.4% | 67.1% | 80.3% | 74.9% | -40.4% (active) | 48.7% |  | 25.2% | -31.3% (active) | 42.9% | -48.4% (active) | 44.2% | 65% | 76.6% | 91.6% | 43.9% | 96% | -85.2% (active) | -65.8% (active) | 81.1% |
| Clc1cc(Cl)cc(Nc2ccc3c(OCCCN4CCOCC4)cccc3n2)c1 | 77% | 26.6% | 45.1% | 57.4% | 13.1% | 37.3% |  | 25.6% | 54% | 41.9% | -33.9% (active) | -24.6% (active) | 53.5% | 48.4% | 30.6% | 48.1% | 73.2% | 0.379% (active) | -53.4% (active) | 71% |
| CC1(C)c2ccccc2C(=O)C1(Br)Cc1ccccc1 (stereo not drawn) | 74.1% | 94.1% | 95.5% | 95% | 96.8% | 83% |  | 94.6% | 81.7% | 92.5% | 42.7% | 105% | 83.5% | 89.6% | 85.7% | 89.9% | 99.4% | 89.1% | 97.9% | 121% |
| COc1ccc(-c2nc3c(c(C)nn3-c3ccc(F)cc3)c(=O)[nH]2)cc1 | 83.3% | 33.1% | 78.7% | 58.8% | 28.2% | 91.8% |  | 45.9% | 11% | 85% | 97.1% | 75.2% | 82.8% | 78.9% | 68.1% | 87% | 101% | 82.7% | 74% | 75.3% |
| Cn1c2c(c3ccc(Cl)cc31)-n1cccc1C2=O | 95.2% | 99.3% | 85.4% | 107% | 92.9% | 81.8% |  | 75.1% | 80.9% | 88.6% | 107% | 87.5% | 91.8% | 92.3% | 105% | 94.7% | 106% | 109% | 90.4% |  |
| COc1cccc(-c2nn(-c3ccccc3)cc2-c2ccnc(NCCCNS(=O)(=O)c3ccc(C(F)(F)F)cc3)c2)c1 | 28.6% | 36.6% | 68.6% | 61.3% | 25.4% | 5.37% (active) |  | 24.4% | 16.1% | 59.6% | 8.17% (active) | 6.9% (active) | -7.54% (active) | 43.9% | 14.5% | 46.4% |  | 22.1% | -1.71% (active) | 25.8% |

From PubChem BioAssay (NCI)
